Experimental findings from PubChem BioAssay AID686979 (National Center for Advancing Translational Sciences (NCATS), 2013) are described below.

Each structure is given as a SMILES string. The campaign covered roughly 420,000 compounds. About 50,000 (12%) were called active. About 26% were inconclusive and are not listed. The sample holds actives, similar compounds and a random draw of the others, so the mix is not that of the screen. Unmarked numbers belong to inactive results. The call rests on the fitted dose curve; in most records, active means well fitted inhibition curve with a large enough effect; inconclusive means small, poorly fitted or top-dose-only effect; inactive means flat fitted curve, though single readings scatter.
On the % scale 0 is the no-effect control and ±100 the full control effect; potency means the concentration at half of the fitted maximal effect.

The nature of this experiment: qHTS for Inhibitors of human tyrosyl-DNA phosphodiesterase 1 (TDP1): qHTS in cells in presence of CPT. Further: nearly all actives have a fitted effect of over 55% in size. The conditions noted are these: chicken DT40 Tdp1-/-;hTDP1 cells + 20 nM CPT, ATP luminescence, 48 h; series mostly up to 46.2 µM; activity change, negative = growth inhibition: at the top concentration. A digest of the protocol: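 Chicken DT40 Tdp1-/- cells complemented with human TDP1, 400 cells/well, exposed to compounds plus 20 nM camptothecin for at least 48 h at 37 C; viability read as ATP content by CellTiter-Glo luminescence.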
`CN1CCN(C(=O)C2=C[C@H](c3ccc4c(c3)OCO4)C[C@H](OCc3ccc(CO)cc3)O2)CC1`: the “activity change, negative = growth inhibition” value is 3.41%. Consider `CC(C)CCN1C(=O)c2ccc(C(=O)Nc3cccc(S(N)(=O)=O)c3)cc2C1=O`, for which the “activity change, negative = growth inhibition” value was -22%. Still for that read-out and setting: the figure for `CCOc1cc(/C=N/NC(=O)c2ccncc2)cc(Br)c1O` is -2.85%. On to `COc1ccc(S(=O)(=O)Nc2ccc(S(=O)(=O)N3CCCCC3)cc2)cc1OC`, for which the “activity change, negative = growth inhibition” value is 1.55%. As for `Cn1cc(C2OC(=O)c3ccccc32)c2ccccc21` (stereo unspecified), the “activity change, negative = growth inhibition” value is -26.2%.

For the compound `C=C(C)C1CC=C(CO)CC1` (stereo unspecified), the “activity change, negative = growth inhibition” value was 15.1%. On the same count and under the same terms, the figure for `CCOC(=O)CSc1nc2ccc(C)cc2[nH]1` is -1.71%; for `COc1ccc(S(=O)(=O)N2C[C@H]3CON(C)[C@H]3C[C@H]2c2cccc(Br)c2)cc1` it is -28.7%. Same read-out and setting: the figure for `CCOc1ccc(C2c3[nH]c4ccccc4c3CCN2Cc2cn(CC)nc2C)cc1` (stereo unspecified) is -6.24%. With `CCOc1ccc(C2c3[nH]c4ccccc4c3CCN2Cc2cccn2-c2ncccn2)cc1` (stereo unspecified), the Potency was 20.6 µM (active). On to `COc1ccc(C(=O)NC(Cc2ccc(OC(=O)c3ccc(OC)cc3)cc2)C(=O)O)cc1` (stereo unspecified), for which the “activity change, negative = growth inhibition” value was -1.18%. The same measure, in the same setting: the figure for `COc1cccc(CNc2nccn(-c3ccc(OC)c(OC)c3)c2=O)c1` is 1.62%; for `Cc1ccsc1C1C(C#N)=C(N)OC2=C1C(=O)CC(C)(C)C2` (stereo unspecified) it is 4.55%. As to `O=C1C=C(c2ccccc2)CCC1`, the “activity change, negative = growth inhibition” value is -1.66%. On to `COc1ccc(C2=NN(C(=O)CCC(=O)O)C(c3cccs3)C2)cc1OC` (stereo unspecified), for which the “activity change, negative = growth inhibition” value is 16%.

For the compound `Cc1cccc(CSc2nnc(NC(=O)CSc3nnc(C)s3)s2)c1`, the “activity change, negative = growth inhibition” value was -20.9%. On the same count and under the same terms, the figure for `COc1ccc2c(c1)CCC/C2=N\OC(=O)c1ccccc1F` is 0.0235%. With `Cc1cccc(NC(=O)C2CCN(S(=O)(=O)c3c(C)noc3/C=C/c3ccco3)CC2)c1`, the Potency is 16.4 µM (active). For the compound `COCCNc1nc(NCc2ccc(NC(C)=O)cc2)c2sccc2n1`, the “activity change, negative = growth inhibition” value is 9.84%. In the case of `O=C(/C=C/c1ccccc1)c1ccccc1O`, the Potency was 10.3 µM (active). On the same count and under the same terms, the figure for `c1ccc2c(c1)C(=NC1CCCCC1)NC2=NC1CCCCC1` is 18.4 µM (active).

For `COCCCNC(=O)c1c(NC(=O)c2cc(=O)c3cc(C)c(C)cc3o2)sc2c1CCCC2`, the “activity change, negative = growth inhibition” value is -17.6%.

Consider `COc1ccc2c(CC(=O)NNC(=O)c3ccccc3F)coc2c1`, for which the “activity change, negative = growth inhibition” value is -0.595%. Consider `O=C(NCCS(=O)(=O)NCc1ccc(Cl)cc1)c1ccccc1`, for which the “activity change, negative = growth inhibition” value was -3.08%. Same read-out and setting: the figure for `Cc1c(NS(=O)(=O)c2ccc(Cl)cc2)c(=O)n(-c2ccccc2)n1C` is -2.45%; for `Cc1ccc(NC(=O)COc2ccc(/C=C3/NC(=O)NC3=O)cc2)cc1` it is -9.1%; for `CC(C)[C@H](NC(=O)N1CC(=O)Nc2ccccc21)C(=O)N[C@@H](Cc1c[nH]c2ccccc12)C(=O)O` it is 8.26%.

Regarding `CC(=O)c1ccc[n+](C(C)CCC(C)[n+]2cccc(C(C)=O)c2)c1` (stereo unspecified), the “activity change, negative = growth inhibition” value is 22.8%. The same measure, in the same setting: the figure for `C[C@H](CO)N1C[C@H](C)[C@H](CN(C)C(=O)Nc2ccc3c(c2)OCO3)Oc2ncc(Br)cc2C1=O` is 5.22%.

Turning to `COc1ccccc1NC(=O)CCN1CCN(c2ccc(Cl)cc2)CC1`, the Potency is 14.6 µM (active). For the compound `COC(=O)c1ccc(/C=C/c2c(-c3ccc(OC)cc3)sc3ccccc23)cc1`, the Potency was 14.6 µM (active). As to `O=C(Nc1ccc(Cl)cc1)C1Cc2c(-c3ccc4c(c3)OCO4)ccnc2O1` (stereo unspecified), the Potency is 23.1 µM (active). Regarding `COc1ccc(C(=O)NCC(=O)N/N=C/c2ccc([N+](=O)[O-])o2)cc1OC`, the Potency was 2.31 µM (active). With `CCOc1n[nH]c(-c2ccccc2)n1`, the “activity change, negative = growth inhibition” value was -5.81%. Turning to `Cn1cccc1C(C#N)c1ccccc1C#N` (stereo unspecified), the “activity change, negative = growth inhibition” value was -1.65%. As to `CC1(C)O[C@@H]2CC3C4C[C@H](F)C5=CC(=O)C=CC5(C)C4C(O)CC3(C)[C@]2(C(=O)CO)O1` (stereo partly specified), the “activity change, negative = growth inhibition” value was -14.3%.

Take `O=C(Cn1cnc2c(cnn2-c2ccc(F)cc2)c1=O)NCCc1ccccc1`: the “activity change, negative = growth inhibition” value is -16.9%.

As for `COC(=O)[C@]1(S(=O)(=O)c2ccccc2)C[C@@H]2ON=C(c3ccc(OC)cc3)[C@@H]2C1`, the “activity change, negative = growth inhibition” value is -13.2%. As to `O=C(Cn1nnc2ccccc2c1=O)Nc1cc(C(F)(F)F)ccc1N1CCOCC1`, the “activity change, negative = growth inhibition” value was -19.8%. For the compound `CCOc1ccc(NC(=O)C(=O)NCCc2csc3nc(-c4ccccc4F)nn23)cc1`, the “activity change, negative = growth inhibition” value was -6.96%. The same measure, in the same setting: the figure for `O=C(CCc1ccccc1F)N1CCN(c2ccccc2)CC1` is -12.7%; for `O=C(NC1CCCC1)C(=O)c1c[nH]c2ccccc12` it is -2.79%. On the same count and under the same terms, the figure for `CCCNC(=O)C1(C)CCCN(C(=O)c2cccc(OC(C)=O)c2C)C1` (stereo unspecified) is -1.02%. Turning to `O=C(NNC(=O)c1cnccc1C(F)(F)F)c1ccc(Cl)cc1`, the “activity change, negative = growth inhibition” value was -1.63%. Same read-out and setting: the figure for `COc1ccc(CN(Cc2ccc(OC)cc2)C(=O)c2cccs2)cc1` is -25.3%. For `CCCC(=O)Nc1cc2nn(-c3ccccc3)nc2cc1C`, the “activity change, negative = growth inhibition” value is -1.95%.

With `COc1ccc(OCCCON2C(=O)c3ccccc3C2=O)cc1`, the “activity change, negative = growth inhibition” value was 4.54%. The same measure, in the same setting: the figure for `COc1ccc(C(=O)N2CCN(c3ccc(C(C)=O)cc3F)CC2)cc1S(=O)(=O)NC1CC1` is -15.7%; for `COc1ccc(CN2CCNC(=O)C2CC(=O)N(C)Cc2ccccn2)cc1OC` (stereo unspecified) it is 3.3%. Still for that read-out and setting: the figure for `CCOc1ccc(C(C)NC(=O)CN2C(=O)NC3(CCCCC3)C2=O)cc1OCC` (stereo unspecified) is -1.96%. Consider `CCn1c(O)c(N=NC(=O)c2cccc(S(=O)(=O)N3CCCCC3)c2)c2ccccc21`, for which the Potency was 14.6 µM (active).

As for `Cc1ccccc1NC(=O)c1nn(-c2ccc(F)c(F)c2)ccc1=O`, the “activity change, negative = growth inhibition” value is -1.27%.

As to `ONC(=Nc1ccc(Cl)cc1)c1ccccc1Cl`, the “activity change, negative = growth inhibition” value is -27.7%. On the same count and under the same terms, the figure for `Oc1cccc(C2c3[nH]c4ccccc4c3CCN2Cc2cnn(-c3ccccc3)c2)c1` (stereo unspecified) is 1.42%. `CC(=O)Nc1ccc(-c2csc(NC=C3C(=O)OC(C)(C)OC3=O)n2)cc1`: the “activity change, negative = growth inhibition” value is -8.37%. As for `O=C(Nc1ccc2c(c1)[C@@H]1C[C@@H](CC(=O)N3CCCCC3)O[C@@H](CO)[C@@H]1O2)NC1CCCCC1`, the “activity change, negative = growth inhibition” value is -8.78%. Turning to `COc1cccc(N(CC(=O)NCc2ccccc2)C(=O)CCC(=O)Nc2nccs2)c1`, the “activity change, negative = growth inhibition” value was -20.2%. Consider `COc1ccc(-c2cc(C(=O)NCCCN3CCOCC3)no2)cc1`, for which the “activity change, negative = growth inhibition” value is -4.72%.

On to `CN(C)S(=O)(=O)c1cc(C(=O)Nc2ccn(C)n2)c(Cl)cc1Cl`, for which the “activity change, negative = growth inhibition” value is -4.09%. For `C=C(C)COc1ccc(-c2n[nH]c(C)c2-c2ccccc2)c(O)c1`, the Potency was 14.6 µM (active). On to `O=C(Nc1ccc(N2CCOCC2)c(Cl)c1)c1ccc(S(=O)(=O)N2CCOCC2)cc1`, for which the “activity change, negative = growth inhibition” value was -19.1%. With `CC(=NNC(=S)N1CCCCCC1)c1ccccn1`, the Potency is 0.0092 µM (active). `CCc1cccc(CC)c1NC(=S)NCc1ccc2[nH]c(C)cc2c1`: the Potency was 23.1 µM (active). For `Cc1ccc(OCCn2c(CNc3ccccc3C)nc3ccccc32)cc1`, the Potency is 23.1 µM (active). For the compound `Cc1nnc(NC(=O)Nc2ccc(Cl)c(Cl)c2)s1`, the Potency was 23.1 µM (active). As to `Cc1cccc(NC(=O)CN2C(=O)c3ccccc3C2=O)c1C`, the “activity change, negative = growth inhibition” value is 6.02%.
